sEH act: increases human soluble epoxide hydrolase activity | P34913 | purified human sEH enzymatic activity, activator screen | activation, % at 2 µM | 91,000 tested, 0.04% active | AID 717; in the data active = activation above about 37%
PostGolgi ctrl: inhibits growth of the yeast control strain | AID 738 | inhibition, % at 10 µM | efflux-deficient yeast background strain, growth absorbance A615, 16 h | 98,000 tested, 5% active
sEH inhibitor: inhibitors of human soluble epoxide hydrolase | 91,000 tested, 0.34% active | recombinant human sEH enzymatic activity assay | inhibition, % at 2 µM; in the data active = inhibition above about 80%
Cav32 inh: inhibitors of human Cav3.2 T-type calcium channel; O95180; Cav3.2-expressing cells, Fluo-4 calcium fluorescence FDSS; active compounds read low; B-score at 10 µM; 100,000 tested, 4% active; AID 449739;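 active = single-dose well whose peak fluorescence ratio is a statistical outlier from its plate by either plate-standardised score or position-corrected B-score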
Target sequence (O95180 whole entry, looked up): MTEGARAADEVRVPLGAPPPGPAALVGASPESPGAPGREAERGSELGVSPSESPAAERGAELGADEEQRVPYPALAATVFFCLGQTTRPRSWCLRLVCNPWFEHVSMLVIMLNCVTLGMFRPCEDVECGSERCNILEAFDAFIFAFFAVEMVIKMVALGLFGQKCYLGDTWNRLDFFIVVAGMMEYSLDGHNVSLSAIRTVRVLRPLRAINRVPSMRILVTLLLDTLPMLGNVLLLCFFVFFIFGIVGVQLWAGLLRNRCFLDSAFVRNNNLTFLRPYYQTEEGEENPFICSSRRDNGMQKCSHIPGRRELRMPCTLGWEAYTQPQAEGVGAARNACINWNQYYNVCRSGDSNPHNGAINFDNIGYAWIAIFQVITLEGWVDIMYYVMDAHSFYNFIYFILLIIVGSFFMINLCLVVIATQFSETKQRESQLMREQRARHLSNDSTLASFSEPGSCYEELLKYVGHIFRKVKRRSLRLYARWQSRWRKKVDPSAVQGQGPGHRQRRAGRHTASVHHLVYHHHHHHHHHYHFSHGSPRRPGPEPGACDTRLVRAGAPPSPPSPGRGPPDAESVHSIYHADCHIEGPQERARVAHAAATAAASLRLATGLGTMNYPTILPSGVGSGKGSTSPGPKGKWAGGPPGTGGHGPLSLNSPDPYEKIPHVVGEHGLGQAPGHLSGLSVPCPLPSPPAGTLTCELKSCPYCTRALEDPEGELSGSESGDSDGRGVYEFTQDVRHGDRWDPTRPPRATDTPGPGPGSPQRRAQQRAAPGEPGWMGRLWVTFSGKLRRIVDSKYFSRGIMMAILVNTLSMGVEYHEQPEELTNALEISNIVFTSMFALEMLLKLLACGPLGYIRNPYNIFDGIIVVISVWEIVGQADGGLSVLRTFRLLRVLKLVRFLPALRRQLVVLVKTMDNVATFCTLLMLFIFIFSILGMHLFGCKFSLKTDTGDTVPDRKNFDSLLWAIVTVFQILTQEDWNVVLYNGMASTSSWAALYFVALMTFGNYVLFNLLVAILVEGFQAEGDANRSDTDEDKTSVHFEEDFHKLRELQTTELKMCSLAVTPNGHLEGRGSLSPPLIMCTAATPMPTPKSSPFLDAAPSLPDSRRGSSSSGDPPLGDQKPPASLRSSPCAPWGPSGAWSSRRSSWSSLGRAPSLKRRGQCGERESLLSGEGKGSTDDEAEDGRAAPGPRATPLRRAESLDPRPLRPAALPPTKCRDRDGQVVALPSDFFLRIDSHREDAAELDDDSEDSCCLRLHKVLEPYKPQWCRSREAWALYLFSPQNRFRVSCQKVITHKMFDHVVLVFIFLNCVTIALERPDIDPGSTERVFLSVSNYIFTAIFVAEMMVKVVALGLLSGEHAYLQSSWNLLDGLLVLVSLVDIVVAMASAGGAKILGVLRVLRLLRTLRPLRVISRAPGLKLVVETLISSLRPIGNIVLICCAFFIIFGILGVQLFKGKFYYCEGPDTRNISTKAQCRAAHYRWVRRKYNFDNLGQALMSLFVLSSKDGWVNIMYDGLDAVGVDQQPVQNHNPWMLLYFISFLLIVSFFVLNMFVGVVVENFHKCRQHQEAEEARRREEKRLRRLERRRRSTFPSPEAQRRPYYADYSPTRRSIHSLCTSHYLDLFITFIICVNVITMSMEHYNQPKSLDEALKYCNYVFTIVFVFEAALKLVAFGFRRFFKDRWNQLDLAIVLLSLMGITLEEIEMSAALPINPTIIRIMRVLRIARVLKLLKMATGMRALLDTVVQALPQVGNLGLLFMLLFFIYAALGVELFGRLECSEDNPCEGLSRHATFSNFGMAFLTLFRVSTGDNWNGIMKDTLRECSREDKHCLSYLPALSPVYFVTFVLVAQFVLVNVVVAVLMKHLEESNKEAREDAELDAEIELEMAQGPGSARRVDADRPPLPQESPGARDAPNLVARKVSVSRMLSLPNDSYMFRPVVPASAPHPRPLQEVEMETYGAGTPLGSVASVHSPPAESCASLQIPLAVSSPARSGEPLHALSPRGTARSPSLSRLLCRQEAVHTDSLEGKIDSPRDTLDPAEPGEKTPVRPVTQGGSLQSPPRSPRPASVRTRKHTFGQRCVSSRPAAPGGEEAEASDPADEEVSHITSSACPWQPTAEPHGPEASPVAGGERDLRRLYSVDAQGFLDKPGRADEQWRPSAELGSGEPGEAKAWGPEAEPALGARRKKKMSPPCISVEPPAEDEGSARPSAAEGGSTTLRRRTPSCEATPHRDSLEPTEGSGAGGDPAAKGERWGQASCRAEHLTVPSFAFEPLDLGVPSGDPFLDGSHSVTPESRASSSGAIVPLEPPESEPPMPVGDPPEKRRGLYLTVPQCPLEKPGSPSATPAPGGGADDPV
PostGolgi yeast: growth inhibition of a yeast mutant, post-Golgi transport screen; post-Golgi transport phenotypic cell assay; inhibition, % at 10 µM; 98,000 tested, 0.9% active;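 also: yeast cells grown in 1536-well plates; yeast grown about 18 h at 30C before absorbance read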
The depositor's hits bear a star; nt = not tested or not shown. Sampled rows, rich in hits. Any-hit rate of the full collection: about 7.8%. Rule as the data show it, unless noted: active = inhibition above about 30%; inactive = the rest.

SMILES	sEH act	PostGolgi ctrl	sEH inhibitor	Cav32 inh	PostGolgi yeast
Cc1cc2ccccc2nc1SCC(=O)N1c2ccccc2CC1C (centres undefined)	14	20	-11	-0.0048	-4
O=C(CS(=O)(=O)Cc1ccccc1)Nc1nc2c(s1)CCCC2	-13	25	11	-1.1	-13
NC(=O)CC(NC(=O)c1cccc(Br)c1)c1ccc(N2CCC(N3CCCC3)CC2)c([N+](=O)[O-])c1 (centres undefined)	nt	nt	nt	-0.29	nt
Cc1nnc(SCc2nc3ccccc3[nH]2)s1	nt	7	nt	-0.15	-4
O=S(=O)(Nc1ncnc2sc3c(c12)CCC3)c1ccc2ccccc2c1	23	18	-25	-4.7*	5
Cc1ccc(S(=O)(=O)Nc2nc3ccccc3nc2NCc2ccco2)cc1	-6	13	6	-2.5	1
Cc1ccc(C)n1-n1c(C)nc2scc(-c3cccs3)c2c1=O	nt	-2	nt	-3.9*	5
Nc1ccc2nc(CN3CCOCC3)[nH]c2c1	16	1	-18	nt	2
O=C(NCC(c1cccnc1)N1CCN(c2ccc(F)cc2)CC1)c1ccc(F)cc1 (centres undefined)	-8	17	8	-0.46	2
COc1ccc(-c2nnc(SCc3nnc(-c4ccc(Cl)cc4)o3)n2-c2ccccc2)cc1	-3	20	2	-8.4*	-2
Cc1ccc2c(c1)c1ncnc(N3CCN(c4ccccc4)CC3)c1n2C	24	53*	-23	nt	17
N#Cc1ccccc1N=C1CCCN1Cc1ccccc1	nt	6	nt	-0.031	3
CSCSC1=C(C#N)C(c2ccc(Cl)cc2)C(C(C)=O)=C(C)N1 (centres undefined)	2	0	1	-5.5*	1
CCC(C)Sc1nc2ccccc2n1CC(=O)O (centres undefined)	1	8	2	0.31	-4
O=[N+]([O-])c1cc(-c2nnc(C34CC5CC(CC(C5)C3)C4)o2)cc([N+](=O)[O-])c1	-6	47*	8	nt	7
O=C(CNC(=O)c1cccs1)NCC(=O)OCc1ccc(Cl)cc1Cl	-7	13	10	-1.1	-5
O=C(CSc1nc2c(c(=O)n1-c1ccc(Cl)cc1)SCC2)Nc1nccs1	nt	1	nt	0.34	-1
CCOC(=O)Cc1csc(N/N=C/c2ccc(C(F)(F)F)cc2)n1	-11	12	9	nt	-1
O=C(NCCCc1ccccc1)C1CCN(c2nnc(-n3cccc3)s2)CC1	-72	39*	72	-1.6	-3
Cc1nc(NC(=O)CN(C)S(=O)(=O)c2ccc(Br)cc2)sc1C	8	11	-11	-5.8*	-5
CCCCCCCCN1[C@@H](CC(=O)OCC)c2cc(C(F)(F)F)ccc2S1(=O)=O	nt	nt	nt	-4.2*	nt
Cc1ccc(OCC(=O)N2CC3(C)CC2CC(C)(C)C3)cc1 (centres undefined)	7	nt	-1	-1.6	nt
CC1CN(C(=O)COc2ncnc3ccccc23)CC(C)O1 (centres undefined)	29	10	-31	-0.16	3
c1ccc2c(c1)nc(N1CCOCC1)c1nncn12	7	0	-10	nt	14
N#CC(c1ccccc1)c1ccc2c(C(F)(F)F)cc(C(F)(F)F)nc2n1 (centres undefined)	21	51*	-25	0.77	5
SMILES	sEH act	PostGolgi ctrl	sEH inhibitor	Cav32 inh	PostGolgi yeast
CC(=O)Oc1ccc(C(=O)Nc2nnc(C)s2)cc1	13	2	-12	1.3	30*
O=C(CC(c1ccccc1)c1cc(Br)ccc1O)NCc1ccco1 (centres undefined)	17	5	-13	-9.9*	-5
CC(=O)SCC(=O)N=c1sc2cc(F)ccc2n1C	-14	-1	12	-6.2*	1
O=C(CN(C(=O)CCC(=O)Nc1nccs1)c1ccc(F)cc1)NCc1ccco1	-13	32*	10	nt	0
Cc1c(C(=O)NC2CCCc3ccccc32)oc2ccccc12 (centres undefined)	-3	-10	5	-4.6*	12
O=C(c1ccc(Cl)cc1)N1CCC(O)(CSc2ccccc2)CC1	nt	21	nt	nt	-6
Cc1ccc(NC(=O)CCSc2nnnn2-c2ccc3c(c2)OCO3)cc1C	-26	16	26	-5.1*	-1
Cc1ccc(-c2csc(NC(=O)CSC3=NCCS3)n2)cc1	-9	nt	9	0.13	nt
NC(=S)NNC(=O)c1ccccc1	4	17	-3	0.63	-1
COc1ccc(-c2noc(-c3ccccc3C(=O)NCc3ccco3)n2)cc1	19	19	-20	-2	-8
CC(NC(=O)c1ccccc1Br)c1ccc2c(c1)CCCC2 (centres undefined)	3	6	-2	-1.7	1
CCN(CC)S(=O)(=O)c1cc(Br)c(C)cc1OC	2	33*	-1	nt	-14
CC(C)(C)c1cnnn1-c1ccc(-c2csc(N)n2)cc1	nt	46*	nt	0.093	21
COC(=O)C1=C(Nc2ccc(C)cc2)C=C(C)C(C(=O)OC)C1c1cccc(OC)c1 (centres undefined)	22	nt	-22	-3.9*	nt
O=[N+]([O-])c1ccc(Oc2cccc(F)c2)c2ccncc12	3	38*	-2	-0.12	10
Cc1ccc(NC(=O)c2c(-c3c(F)cccc3Cl)noc2C)cc1F	nt	9	nt	-8.3*	5
COCCNC(=O)CSc1nc2cc3c(cc2c(=O)n1Cc1ccco1)OCO3	-3	0	6	-0.18	6
CC(C)C(C(=O)Nc1sc2c(c1C#N)CCCCC2)N1C(=O)c2ccccc2C1=O (centres undefined)	4	-2	-6	-8.7*	0
O=C(NCCCn1ccnc1)c1ccc(Cl)c(S(=O)(=O)N2CCOCC2)c1	-13	0	17	0.15	4
COc1cccc(NC(=O)c2ccccc2-c2nc(-c3ccc(Cl)cc3)no2)c1	-8	35*	5	-2.5	-7
Cc1cc(C2C(C#N)=C(N)OC3=C2C(=O)CC(C)(C)C3)c(C)s1 (centres undefined)	-2	41*	4	3.3	1
COc1ccc(C(C)=O)cc1CSc1nnc(-c2ccc(Cl)cc2)n1-c1ccccc1	-9	26	8	-3	-7
Cc1ccc2c(c1)c1ncnc(N3CCOCC3)c1n2C	3	36*	-3	nt	20
N#C/C(=C\c1ccc(N2CCOCC2)o1)c1nc2ccccc2[nH]1	-26	0	28	-5.8*	-17
CC(C)c1ccc(NC(=O)C(c2ccc3c(c2)OCO3)N2CCC3(CC2)OCCO3)cc1 (centres undefined)	nt	11	nt	-7.5*	-2
Cc1ccc(NC(=O)c2ccc(-c3nn(C)c(=O)c4ccccc34)cc2)c(C)c1	2	41*	1	0.79	-4
COc1ccc(NC(=O)Cn2nc(C(F)(F)F)c3c2CCCC3)cc1OC	-23	nt	23	0.0017	nt
CC1(C)OC(=O)C(=CNC(Cc2c[nH]c3ccccc23)C(=O)O)C(=O)O1 (centres undefined)	-8	-7	8	0.021	-7
Nn1c(SC/C=C/c2ccccc2)nnc1-c1cccnc1	8	7	-9	0.69	7
